B1: 94 (nucleosome)
DNA 1: ATCCTGGAGAATCCCGGTGCCGAGGCCGCTCAATTGGTCGTAGACAGCTCTAGCACCGCTTAAACGCACGTACGCGCTGTCCCCCGCGTTTTAACCTCAAGGCCAATTACTCCCTAGTCTCCAGGCACGTGTCAGATATATACATCCTGTGAT
DNA 2: ATCACAGGATGTATATATCTGACACGTGCCTGGAGACTAGGGAGTAATTGGCCTTGAGGTTAAAACGCGGGGGACAGCGCGTACGTGCGTTTAAGCGGTGCTAGAGCTGTCTACGACCAATTGAGCGGCCTCGGCACCGGGATTCTCCAGGAT
modifications: reconstituted with mouse histones H2A, H2B, H3.3 and H4
B2: 98 (nucleosome)
DNA 1: ATCCTGGAGAATCCCGGTGCCGAGGCCGCTCAATTGGTCGTAGACAGCTCTAGCACCGCTTAAACGCACGTACGCGCTGTCCCCCGCGTTTTAACCGCCATCAAGGCCACTCCCTAGTCTCCAGGCACGTGTCAGATATATACATCCTGTGAT
DNA 2: ATCACAGGATGTATATATCTGACACGTGCCTGGAGACTAGGGAGTGGCCTTGATGGCGGTTAAAACGCGGGGGACAGCGCGTACGTGCGTTTAAGCGGTGCTAGAGCTGTCTACGACCAATTGAGCGGCCTCGGCACCGGGATTCTCCAGGAT
modifications: reconstituted with mouse histones H2A, H2B, H3.3 and H4
B3: 95 (nucleosome)
DNA 1: ATCCTGGAGAATCCCGGTGCCGAGGCCGCTCAATTGGTCGTAGACAGCTCTAGCACCGCTTAAACGCACGTACGCGCTGTCCCCCGCGTTTTAACCGTCAAGGCCATTACTCCCTAGTCTCCAGGCACGTGTCAGATATATACATCCTGTGAT
DNA 2: ATCACAGGATGTATATATCTGACACGTGCCTGGAGACTAGGGAGTAATGGCCTTGACGGTTAAAACGCGGGGGACAGCGCGTACGTGCGTTTAAGCGGTGCTAGAGCTGTCTACGACCAATTGAGCGGCCTCGGCACCGGGATTCTCCAGGAT
modifications: reconstituted with mouse histones H2A, H2B, H3.3 and H4
B4: 96 (nucleosome)
DNA 1: ATCCTGGAGAATCCCGGTGCCGAGGCCGCTCAATTGGTCGTAGACAGCTCTAGCACCGCTTAAACGCACGTACGCGCTGTCCCCCGCGTTTTAACCGCTCAAGGCCATACTCCCTAGTCTCCAGGCACGTGTCAGATATATACATCCTGTGAT
DNA 2: ATCACAGGATGTATATATCTGACACGTGCCTGGAGACTAGGGAGTATGGCCTTGAGCGGTTAAAACGCGGGGGACAGCGCGTACGTGCGTTTAAGCGGTGCTAGAGCTGTCTACGACCAATTGAGCGGCCTCGGCACCGGGATTCTCCAGGAT
modifications: reconstituted with mouse histones H2A, H2B, H3.3 and H4
B5: 99 (nucleosome)
DNA 1: ATCCTGGAGAATCCCGGTGCCGAGGCCGCTCAATTGGTCGTAGACAGCTCTAGCACCGCTTAAACGCACGTACGCGCTGTCCCCCGCGTTTTAACCGCCAATCAAGGCCATCCCTAGTCTCCAGGCACGTGTCAGATATATACATCCTGTGAT
DNA 2: ATCACAGGATGTATATATCTGACACGTGCCTGGAGACTAGGGATGGCCTTGATTGGCGGTTAAAACGCGGGGGACAGCGCGTACGTGCGTTTAAGCGGTGCTAGAGCTGTCTACGACCAATTGAGCGGCCTCGGCACCGGGATTCTCCAGGAT
modifications: reconstituted with mouse histones H2A, H2B, H3.3 and H4
B6: 100 (nucleosome)
DNA 1: ATCCTGGAGAATCCCGGTGCCGAGGCCGCTCAATTGGTCGTAGACAGCTCTAGCACCGCTTAAACGCACGTACGCGCTGTCCCCCGCGTTTTAACCGCCAAGTCAAGGCCACCCTAGTCTCCAGGCACGTGTCAGATATATACATCCTGTGAT
DNA 2: ATCACAGGATGTATATATCTGACACGTGCCTGGAGACTAGGGTGGCCTTGACTTGGCGGTTAAAACGCGGGGGACAGCGCGTACGTGCGTTTAAGCGGTGCTAGAGCTGTCTACGACCAATTGAGCGGCCTCGGCACCGGGATTCTCCAGGAT
modifications: reconstituted with mouse histones H2A, H2B, H3.3 and H4
B7: 101 (nucleosome)
DNA 1: ATCCTGGAGAATCCCGGTGCCGAGGCCGCTCAATTGGTCGTAGACAGCTCTAGCACCGCTTAAACGCACGTACGCGCTGTCCCCCGCGTTTTAACCGCCAAGGTCAAGGCCACCTAGTCTCCAGGCACGTGTCAGATATATACATCCTGTGAT
DNA 2: ATCACAGGATGTATATATCTGACACGTGCCTGGAGACTAGGTGGCCTTGACCTTGGCGGTTAAAACGCGGGGGACAGCGCGTACGTGCGTTTAAGCGGTGCTAGAGCTGTCTACGACCAATTGAGCGGCCTCGGCACCGGGATTCTCCAGGAT
modifications: reconstituted with mouse histones H2A, H2B, H3.3 and H4
B8: 97 (nucleosome)
DNA 1: ATCCTGGAGAATCCCGGTGCCGAGGCCGCTCAATTGGTCGTAGACAGCTCTAGCACCGCTTAAACGCACGTACGCGCTGTCCCCCGCGTTTTAACCGCCTCAAGGCCAACTCCCTAGTCTCCAGGCACGTGTCAGATATATACATCCTGTGAT
DNA 2: ATCACAGGATGTATATATCTGACACGTGCCTGGAGACTAGGGAGTTGGCCTTGAGGCGGTTAAAACGCGGGGGACAGCGCGTACGTGCGTTTAAGCGGTGCTAGAGCTGTCTACGACCAATTGAGCGGCCTCGGCACCGGGATTCTCCAGGAT
modifications: reconstituted with mouse histones H2A, H2B, H3.3 and H4
B9: 5 (nucleosome)
DNA 1: ATCCTGGTCAAGGCCAGTGCCGAGGCCGCTCAATTGGTCGTAGACAGCTCTAGCACCGCTTAAACGCACGTACGCGCTGTCCCCCGCGTTTTAACCGCCAAGGGGATTACTCCCTAGTCTCCAGGCACGTGTCAGATATATACATCCTGTGAT
DNA 2: ATCACAGGATGTATATATCTGACACGTGCCTGGAGACTAGGGAGTAATCCCCTTGGCGGTTAAAACGCGGGGGACAGCGCGTACGTGCGTTTAAGCGGTGCTAGAGCTGTCTACGACCAATTGAGCGGCCTCGGCACTGGCCTTGACCAGGAT
modifications: reconstituted with mouse histones H2A, H2B, H3.3 and H4

One assay addresses NR5A2 wild type;histone octamer (Homo sapiens;, UniProt O00482;C0HKE1;Q6ZWY9;P84244;P62806 1-541;2-130;2-126;2-136;2-103, |). The assay can be described thus: SeEN-seq (EMSA of nucleosome library followed by sequencing); 0.8 uM human NR5A2; 20 mM Tris-HCl pH 7.5, 120 mM NaCl, 1 mM MgCl2, 10 uM ZnCl2, 1 mM DTT, 100 ug/ml BSA, room temperature, 30 min; 0.1 uM nucleosome library; high values mean tight binding.
For the molecule B1, the binding signal is 1.36 log2 enrichment (bound/unbound, relative to Widom 601).
Turning to B2, the binding signal is 0.701 log2 enrichment (bound/unbound, relative to Widom 601).
The same measure, in the same setting: with B3 the figure was 1.87 log2 enrichment (bound/unbound, relative to Widom 601); with B4, 1.16 log2 enrichment (bound/unbound, relative to Widom 601); with B5, 0.545 log2 enrichment (bound/unbound, relative to Widom 601).
Turning to B6, the binding signal was 0.655 log2 enrichment (bound/unbound, relative to Widom 601).
The same measure, in the same setting: with B7 the figure was 2.38 log2 enrichment (bound/unbound, relative to Widom 601); with B8, 0.742 log2 enrichment (bound/unbound, relative to Widom 601).

The next assay concerns the target mouse Nr5a2 wild type;histone octamer (Mus musculus;, UniProt P45448;C0HKE1;Q6ZWY9;P84244;P62806 1-560;2-130;2-126;2-136;2-103, |). In words: SeEN-seq (EMSA of nucleosome library followed by sequencing); 1.2 uM mouse Nr5a2; 20 mM Tris-HCl pH 7.5, 120 mM NaCl, 1 mM MgCl2, 10 uM ZnCl2, 1 mM DTT, 100 ug/ml BSA, room temperature, 30 min; 0.1 uM nucleosome library; high values mean tight binding.
For the molecule B1, the binding signal is 1.22 log2 enrichment (bound/unbound, relative to Widom 601).
On the same count and under the same terms, with B2 the figure was 0.557 log2 enrichment (bound/unbound, relative to Widom 601); with B3, 1.29 log2 enrichment (bound/unbound, relative to Widom 601); with B4, 1.04 log2 enrichment (bound/unbound, relative to Widom 601).
In the case of B5, the binding signal is 0.468 log2 enrichment (bound/unbound, relative to Widom 601).
The same measure, in the same setting: for B6 the value was 0.488 log2 enrichment (bound/unbound, relative to Widom 601); for B7, 1.47 log2 enrichment (bound/unbound, relative to Widom 601); for B8, 0.636 log2 enrichment (bound/unbound, relative to Widom 601).
The same measure, in the same setting: for B9 the value was 1.14 log2 enrichment (bound/unbound, relative to Widom 601).

The record behind these values is PMC11102866, “Nucleosome-bound NR5A2 structure reveals pioneer factor mechanism by DNA minor groove anchor competition”.
